# Assay results: PubChem BioAssay (NCATS)
# “And” between values parts separate entries of the source, which are not always exact repeats. Equal values may be shown once. Results filed as inconclusive are left out. A call without a number means that no potency is given here. Unmarked numbers belong to inactive results. The source made the active and inactive calls. Unless noted, calls follow the shape of the dose curve; as a rule, active = well fitted curve in the direction sought with a large enough effect; inconclusive = small, poorly fitted or top-dose-only effect, or another doubt; inactive = no such curve, though single readings can be large; an effect the other way counts as inactive or inconclusive.
# Key:
# [1] = molecular target: Cellular tumor antigen p53 (Homo sapiens) (UniProt P04637); test: Primary qHTS for small molecule compounds that upregulate eGFP-tagged delta133p53alpha (in N-terminal) cells. (AID 2060322); conditions: NCI-H358 eGFP-delta133p53alpha fluorescence, 24 h; activation: active compounds read high; also: nearly all actives have a fitted effect of over 75% in size; also: potency is read from the fitted curve at half-maximal effect;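 as to activation: cells pre-induced with doxycycline then dosed without doxycycline; series mostly up to about 56 µM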
# Sequence of Cellular tumor antigen p53 (Homo sapiens) (P04637 whole entry, looked up): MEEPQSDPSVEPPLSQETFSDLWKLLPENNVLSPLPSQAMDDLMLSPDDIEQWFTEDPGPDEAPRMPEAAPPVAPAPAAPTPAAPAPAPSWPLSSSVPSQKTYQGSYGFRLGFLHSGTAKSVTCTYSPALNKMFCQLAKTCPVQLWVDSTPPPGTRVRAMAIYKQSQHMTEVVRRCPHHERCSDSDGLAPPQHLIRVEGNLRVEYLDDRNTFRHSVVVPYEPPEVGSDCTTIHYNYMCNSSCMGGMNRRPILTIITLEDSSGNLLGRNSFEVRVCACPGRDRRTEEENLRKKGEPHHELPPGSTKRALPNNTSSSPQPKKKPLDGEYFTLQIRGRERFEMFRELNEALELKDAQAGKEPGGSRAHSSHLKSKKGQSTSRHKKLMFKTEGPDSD
# Summary of the method: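 NCI-H358 cells pre-induced 24 h with 10 ng/ml doxycycline for eGFP-delta133p53alpha, plated dox-free and exposed 24 h at 37C to titrated compounds. Fixed, Hoechst-stained; gated GFP peak intensity by laser scanning cytometry, normalized to DMSO (0%) and 57.5 uM 5-azacytidine (100%).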
# [2] = molecular target: Aldehyde dehydrogenase, mitochondrial (Homo sapiens) (UniProt P05091); test: qHTS for Inhibitors of the Aldehyde Dehydrogenase Family (ALDH2) Confirmatory screens (AID 2061303; active = well fitted inhibition curve with a large enough effect; title and protocol of this record describe different tests; also: nearly all actives have a fitted effect of over 45% in size)
# [3] = qHTS for Inhibitors of the Aldehyde Dehydrogenase Family (ALDH1A2, ALDH1A3, ALDH2, ALDH3A1) (AID 2061307); also: nearly all actives have a fitted effect of over 50% in size; as to potency: test system not described further here; potency is read from the fitted curve at half-maximal effect
# [4] = molecular target: Aldehyde dehydrogenase, mitochondrial (Homo sapiens) (UniProt P05091); test: qHTS for Inhibitors of the Aldehyde Dehydrogenase Family (ALDH2) Primary screen (AID 2061308); also: nearly all actives have a fitted effect of over 55% in size
# [5] = molecular target: Retinaldehyde dehydrogenase 3 (Homo sapiens) (UniProt P47895); test: qHTS for Inhibitors of the Aldehyde Dehydrogenase Family (ALDH1A3) Confirmatory screens (AID 2061311); also: nearly all actives have a fitted effect of over 60% in size
# [6] = molecular target: Retinaldehyde dehydrogenase 3 (Homo sapiens) (UniProt P47895); test: qHTS for Inhibitors of the Aldehyde Dehydrogenase Family (ALDH1A3) Validation screen (AID 2061312); also: nearly all actives have a fitted effect of over 45% in size; also: potency is read from the fitted curve at half-maximal effect
# [7] = molecular target: Retinaldehyde dehydrogenase 3 (Homo sapiens) (UniProt P47895); test: qHTS for Inhibitors of the Aldehyde Dehydrogenase Family (ALDH1A3) Primary screen (AID 2061315); also: potency is read from the fitted curve at half-maximal effect
# [8] = molecular target: Retinal dehydrogenase 2 (Homo sapiens) (UniProt O94788); test: qHTS for Inhibitors of the Aldehyde Dehydrogenase Family (ALDH1A2) Confirmation screens (AID 2061314); also: nearly all actives have a fitted effect of over 65% in size
# [9] = molecular target: Aldehyde dehydrogenase 1A1 (Homo sapiens) (UniProt P00352); test: qHTS for Inhibitors of the Aldehyde Dehydrogenase Family (ALDH1A1) Confirmatory screens (AID 2061316); also: nearly all actives have a fitted effect of over 65% in size; also: potency is read from the fitted curve at half-maximal effect
# [10] = molecular target: Aldehyde dehydrogenase, mitochondrial (Homo sapiens) (UniProt P05091); test: qHTS for Inhibitors of the Aldehyde Dehydrogenase Family (ALDH2) Validation screens (AID 2061302; active = well fitted inhibition curve with a large enough effect; title and protocol of this record describe different tests)
smiles,measurement,setting,value
Cc1cc(C(=O)CN2CCCC2)c(C)n1-c1ccc(F)cc1,activation,[1],10% and -5.25%
same,Potency,[2],inactive
same,Potency,[3],inactive
same,Potency,[4],inactive
same,Potency,[5],inactive
same,Potency,[6],inactive
same,Potency,[7],inactive
CCN1C[C@]2(COC(=O)c3ccccc3N3C(=O)C[C@H](C)C3=O)CC[C@H](OC)[C@@]34[C@@H]5C[C@H]6[C@H](OC)[C@@H]5[C@](O)(C[C@@H]6OC)[C@](O)([C@@H](OC)[C@H]23)[C@@H]14,activation,[1],10.3%
same,Potency,[2],inactive
same,Potency,[3],inactive
same,Potency,[4],inactive
same,Potency,[5],inactive
same,Potency,[8],inactive
same,Potency,[7],inactive
same,Potency,[9],inactive
C=CCN1C[C@@H](C)N([C@H](c2ccc(C(=O)N(CC)CC)cc2)c2cccc(OC)c2)C[C@@H]1C,activation,[1],-25.3%
same,Potency,[10],inactive
same,Potency,[6],inactive
C=CCN1CC[C@]23CCCCC2[C@H]1Cc1ccc(O)cc13 (some centres undefined),activation,[1],-35.3%
same,Potency,[10],inactive
same,Potency,[6],inactive
CCS(=O)(=O)Nc1cccc(C(=C2CCCCC2)c2cnc[nH]2)c1,activation,[1],-47%
same,Potency,[10],inactive
same,Potency,[6],inactive
NCCCP(=O)(O)O,activation,[1],-25.8%
same,Potency,[10],inactive
same,Potency,[6],inactive
CC(C)=CCOc1c2occc2cc2ccc(=O)oc12,activation,[1],-10.9% and -24.3%
same,Potency,[10],inactive
same,Potency,[6],inactive
Cc1sc2ccccc2c1CC1=NCCN1,activation,[1],-35.5%
same,Potency,[10],inactive
same,Potency,[6],inactive
COc1ccc2c(c1)c(CCN(C)C)cn2S(=O)(=O)c1ccccc1,activation,[1],7.16%
same,Potency,[2],inactive
same,Potency,[3],inactive
same,Potency,[4],inactive
same,Potency,[5],inactive
same,Potency,[6],inactive
same,Potency,[8],inactive
same,Potency,[7],inactive
COc1ccc2c(c1)C13CCCCC1C(C2)N(C)CC3 (centres undefined),activation,[1],-0.635%
same,Potency,[10],inactive
same,Potency,[6],inactive
CO[C@@H]1[C@H](O)[C@@H](O[C@@H]2C[C@H]3CC[C@@H]4C(CC[C@]5(C)[C@@H](C6=CC(=O)OC6)CC[C@]45O)[C@@]3(C)[C@H](O)C2)O[C@H](C)[C@@H]1O (some centres undefined),Potency,[1],1.04 µM (active)
same,Potency,[2],inactive
same,Potency,[3],inactive
same,Potency,[4],inactive
same,Potency,[5],inactive
same,Potency,[8],inactive
same,Potency,[7],inactive
same,Potency,[9],inactive
CCc1c(C(=O)C(N)=O)c2c(OCC(=O)OC)cccc2n1Cc1ccccc1,activation,[1],-15.3%
same,Potency,[4],inactive
same,Potency,[6],inactive
same,Potency,[7],inactive
COc1cc2c(cc1O)C1(C)CCC(O)C(C)(C)C1CC2=O (centres undefined),activation,[1],-4.58%
same,Potency,[4],inactive
COc1cc2c(c(OC)c1OC)-c1ccc(SC)c(=O)cc1[C@@H](NC(C)=O)CC2,activation,[1],8.33%
same,Potency,[4],inactive
C1=C(c2cnc[nH]2)c2ccsc2CC1,activation,[1],-3.34%
same,Potency,[4],inactive
same,Potency,[6],5.62 µM (active)
CN(C(=O)CN1C(=O)COc2cc(Cl)c(Cl)cc21)[C@@H](CN1CCCC1)c1ccc(-c2cccc(C(N)=O)c2)cc1,Potency,[1],21.3 µM (active)
same,Potency,[4],inactive
C[C@@]1(C(=O)O)CC[C@]2(C)CC[C@]3(C)C4=CC(=O)c5cc(O)c(O)cc5[C@]4(C)CC[C@@]3(C)[C@@H]2C1,activation,[1],-19.1%
same,Potency,[2],inactive
same,Potency,[3],inactive
same,Potency,[4],inactive
same,Potency,[8],inactive
same,Potency,[7],4.47 µM (active)
same,Potency,[9],inactive
NNC(=O)c1nn(Cc2ccc(Cl)cc2Cl)c2ccccc12,activation,[1],17%
same,Potency,[2],inactive
same,Potency,[3],8.91 µM (active)
same,Potency,[4],inactive
same,Potency,[7],inactive
C#CC1(O)CCC2C3CCC4=CC(=O)CCC4=C3C=CC21C (centres undefined),activation,[1],-16.3%
same,Potency,[4],inactive
Cc1[nH]c2ccc(Cl)cc2c1CCN(C)C,activation,[1],-3.82%
same,Potency,[2],inactive
same,Potency,[3],inactive
same,Potency,[5],inactive
same,Potency,[6],10 µM (active)
same,Potency,[8],inactive
same,Potency,[7],inactive
N#Cc1ccc(N2CCN(C(=O)COc3ccc4[nH]cc(CCN)c4c3)CC2)cc1,activation,[1],-4.3%
same,Potency,[2],inactive
same,Potency,[4],inactive
same,Potency,[6],inactive
same,Potency,[9],inactive
CN[C@H]1[C@H](O)[C@H](O[C@@H]2[C@@H](O)[C@H](O[C@H]3O[C@H]([C@H](C)O)[C@@H](O)[C@H](O)[C@H]3N)[C@@H](N)C[C@H]2N)OC[C@@]1(C)O,activation,[1],-4.3%
same,Potency,[4],inactive
same,Potency,[6],inactive
same,Potency,[7],inactive
C/C=C(/C)C1C=CC2CC(C)CC(C)C2C1/C(O)=C1\C(=O)NC(CC(C)(O)C(=O)O)C1=O (centres undefined),activation,[1],-26%
same,Potency,[4],inactive
same,Potency,[5],inactive
same,Potency,[7],inactive
CC(=O)O[C@H]1CC[C@@]2(CI)C(=CC[C@@H]3[C@@H]2CC[C@]2(C)C(=O)CC[C@@H]32)C1,activation,[1],13.7%
same,Potency,[3],inactive
same,Potency,[9],10.1 µM (active)
CCC(C)C1NC(=O)C(C(C)=O)=C1O (centres undefined),activation,[1],13%
same,Potency,[2],inactive
same,Potency,[3],inactive
same,Potency,[4],inactive
same,Potency,[7],inactive
COC(=O)[C@]12CCCC(C)(C)C1CCc1cc(C(C)C)c(O)c(O)c12 (some centres undefined),activation,[1],-23.7%
same,Potency,[4],inactive
CC[C@@H]1C[C@H]2CC[C@H](O2)[C@H](C)C(=O)O[C@@H](C)C[C@@H]2CC[C@@H](O2)[C@@H](C)C(=O)O[C@H](CC)C[C@H]2CC[C@H](O2)[C@H](C)C(=O)O[C@@H](C)C[C@@H]2CC[C@@H](O2)[C@@H](C)C(=O)O1,Potency,[1],6.3 µM (active)
same,Potency,[4],inactive
Cc1c(Cl)c(OCC(=O)N2CCN(C)CC2)nc2sc(C(=O)NC3CC3)c(N)c12,activation,[1],5.25%
same,Potency,[4],inactive
same,Potency,[6],inactive
same,Potency,[7],inactive
CCc1[nH]c2ccc(OC)cc2c1CCN(C)C,activation,[1],8.59%
same,Potency,[2],inactive
same,Potency,[4],inactive
same,Potency,[5],inactive
